According to PubChem BioAssay (Tox21):
A number with no mark means an inactive call. Records with an inconclusive call do not appear. Entries that show only a call come without a potency. Activity calls are given as the source filed them. Unless noted, calls come from the whole dose curve; as a rule, active = well fitted curve in the direction sought with a large enough effect in the repeat runs; inconclusive = weak or mixed curves; inactive = no such curve, though single readings can be large; an effect the other way counts as inactive or inconclusive.

Tests used:
[1] = target: Estrogen receptor beta (Homo sapiens) (UniProt Q92731); test: qHTS assay to identify small molecule agonists of the estrogen receptor beta (ER-beta) signaling pathway (AID 1259377; active = well fitted activation curve with a large enough effect in the signal ratio in the repeat runs, not every such curve was filed as active; the % refers to the signal ratio)
Estrogen receptor beta (Homo sapiens), sequence (Q92731 whole entry, looked up): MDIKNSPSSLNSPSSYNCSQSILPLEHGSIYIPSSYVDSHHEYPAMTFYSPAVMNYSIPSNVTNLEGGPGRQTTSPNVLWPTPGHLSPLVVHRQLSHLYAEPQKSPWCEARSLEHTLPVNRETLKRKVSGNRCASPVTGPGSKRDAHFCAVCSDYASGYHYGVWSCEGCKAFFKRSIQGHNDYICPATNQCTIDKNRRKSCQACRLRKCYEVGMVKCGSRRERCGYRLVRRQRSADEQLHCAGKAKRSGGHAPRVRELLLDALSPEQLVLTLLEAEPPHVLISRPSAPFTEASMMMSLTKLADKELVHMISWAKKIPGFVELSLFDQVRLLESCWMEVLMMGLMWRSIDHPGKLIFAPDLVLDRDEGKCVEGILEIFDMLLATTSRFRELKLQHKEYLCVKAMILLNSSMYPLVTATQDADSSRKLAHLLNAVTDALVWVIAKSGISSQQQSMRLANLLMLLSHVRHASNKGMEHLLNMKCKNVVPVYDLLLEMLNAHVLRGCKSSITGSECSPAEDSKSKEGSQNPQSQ
Procedure, shortened: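 In HEK293T cells bearing a UAS-beta-lactamase reporter under ER-beta control, DMSO-delivered compounds were incubated for 16 hr at 37C. Activity was detected as fluorescence 2 hours after LiveBLAzer B/G FRET substrate addition.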

[2] = target: Estrogen receptor beta (Homo sapiens) (UniProt Q92731); test: qHTS assay to identify small molecule antagonists of the estrogen receptor beta (ER-beta) signaling pathway (AID 1259378; active = well fitted inhibition curve with a large enough effect in the signal ratio in the repeat runs, not every such curve was filed as active; the % refers to the signal ratio; note: potency is the fitted concentration of half-maximal effect)
Procedure, shortened: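 ER-beta-UAS-bla HEK293T (GripTite) cells in 2% charcoal-stripped FBS medium were preincubated 6 hr at 37C, dosed with compound, then stimulated with 1 nM E2 (final) for 16 hr; beta-lactamase reporter read by B/G FRET fluorescence after 2 hr substrate loading.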

[3] = qHTS assay to identify small molecule agonists of the estrogen receptor beta (ER-beta) signaling pathway - cell viability counter screen (AID 1259380); note: nearly all actives have a fitted effect of over 30% in size; note: potency is the fitted concentration of half-maximal effect
Procedure, shortened: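 Cells used were ER-beta-UAS-bla HEK293T in medium with 2% charcoal-stripped FBS. They were treated for 16 hr at 37C. Viability came from CellTiter-Glo luminescence.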

[4] = target: Androgen receptor (Homo sapiens) (UniProt P10275); test: qHTS assay to identify small molecule agonists of the androgen receptor (AR) signaling pathway in the presence of an antagonist (AID 1259381; calls by dose curve; note: nearly all actives have a fitted effect of over 15% in size; note: potency is the fitted concentration of half-maximal effect)
Androgen receptor (Homo sapiens), sequence (P10275 whole entry, looked up): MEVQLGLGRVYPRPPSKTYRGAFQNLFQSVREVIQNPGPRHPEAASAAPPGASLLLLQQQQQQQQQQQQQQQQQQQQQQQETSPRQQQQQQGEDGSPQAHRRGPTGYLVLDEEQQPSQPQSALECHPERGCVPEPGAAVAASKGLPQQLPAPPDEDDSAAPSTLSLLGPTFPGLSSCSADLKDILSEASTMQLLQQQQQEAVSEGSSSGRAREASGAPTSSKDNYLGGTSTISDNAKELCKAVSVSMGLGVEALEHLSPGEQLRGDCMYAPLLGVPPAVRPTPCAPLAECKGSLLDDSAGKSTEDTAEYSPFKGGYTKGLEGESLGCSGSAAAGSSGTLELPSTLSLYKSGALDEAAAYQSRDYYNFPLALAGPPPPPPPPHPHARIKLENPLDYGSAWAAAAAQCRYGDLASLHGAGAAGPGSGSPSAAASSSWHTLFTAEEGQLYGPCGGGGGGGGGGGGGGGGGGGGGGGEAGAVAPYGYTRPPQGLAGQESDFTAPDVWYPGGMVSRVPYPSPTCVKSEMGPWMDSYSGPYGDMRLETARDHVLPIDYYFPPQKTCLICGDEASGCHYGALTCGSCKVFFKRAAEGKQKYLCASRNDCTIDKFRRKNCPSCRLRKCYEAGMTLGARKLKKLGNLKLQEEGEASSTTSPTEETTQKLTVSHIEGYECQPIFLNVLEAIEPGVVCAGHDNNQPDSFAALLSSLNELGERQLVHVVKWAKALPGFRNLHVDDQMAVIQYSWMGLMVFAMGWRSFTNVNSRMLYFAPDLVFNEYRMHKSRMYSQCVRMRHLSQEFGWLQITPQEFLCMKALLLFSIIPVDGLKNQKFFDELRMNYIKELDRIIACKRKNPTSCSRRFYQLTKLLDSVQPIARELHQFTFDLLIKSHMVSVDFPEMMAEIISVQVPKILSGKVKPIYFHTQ
Procedure, shortened: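 Using human MDA-kb2 cells with an MMTV promoter–luciferase construct (AR and GR response elements), agonist activity is scored under 3.0uM nilutamide (final) co-treatment; 16hr incubation, 37C, luminescence readout via ONE-Glo.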

[5] = qHTS assay to identify small molecule antagonists of the estrogen receptor beta (ER-beta) signaling pathway - cell viability counter screen (AID 1259382); note: series mostly up to about 92 µM; nearly all actives have a fitted effect of over 55% in size
Procedure, shortened: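 Agonist-stimulated (1nM E2) ER-beta-UAS-bla HEK293T cells are incubated with library compounds for 16 hr at 37C. Cell viability is then assessed in the reporter-assay wells by adding CellTiter-Glo and reading luminescence after 30 min.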

[6] = qHTS assay to identify small molecule agonists or antagonists of the thyroid stimulating hormone receptor (TSHR) signaling pathway - wild type cell line counter screen (AID 1259384; calls by dose curve)
Procedure, shortened: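 Wild-type HEK293 cells were plated 18 h at 37 C/5% CO2, pin-dosed with compound plus Ro20-1724 medium, held 30 min at room temperature, then given cAMP-d2 and anti-cAMP-cryptate; fluorescence was read after 1 h. Fifteen concentrations, triplicate.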

[7] = target: Thyrotropin receptor (Homo sapiens) (UniProt P16473); test: qHTS assay to identify small molecule antagonists of the thyroid stimulating hormone receptor (TSHR) signaling pathway (AID 1259385; calls by dose curve; note: nearly all actives have a fitted effect of over 20% in size)
Thyrotropin receptor (Homo sapiens), sequence (P16473 whole entry, looked up): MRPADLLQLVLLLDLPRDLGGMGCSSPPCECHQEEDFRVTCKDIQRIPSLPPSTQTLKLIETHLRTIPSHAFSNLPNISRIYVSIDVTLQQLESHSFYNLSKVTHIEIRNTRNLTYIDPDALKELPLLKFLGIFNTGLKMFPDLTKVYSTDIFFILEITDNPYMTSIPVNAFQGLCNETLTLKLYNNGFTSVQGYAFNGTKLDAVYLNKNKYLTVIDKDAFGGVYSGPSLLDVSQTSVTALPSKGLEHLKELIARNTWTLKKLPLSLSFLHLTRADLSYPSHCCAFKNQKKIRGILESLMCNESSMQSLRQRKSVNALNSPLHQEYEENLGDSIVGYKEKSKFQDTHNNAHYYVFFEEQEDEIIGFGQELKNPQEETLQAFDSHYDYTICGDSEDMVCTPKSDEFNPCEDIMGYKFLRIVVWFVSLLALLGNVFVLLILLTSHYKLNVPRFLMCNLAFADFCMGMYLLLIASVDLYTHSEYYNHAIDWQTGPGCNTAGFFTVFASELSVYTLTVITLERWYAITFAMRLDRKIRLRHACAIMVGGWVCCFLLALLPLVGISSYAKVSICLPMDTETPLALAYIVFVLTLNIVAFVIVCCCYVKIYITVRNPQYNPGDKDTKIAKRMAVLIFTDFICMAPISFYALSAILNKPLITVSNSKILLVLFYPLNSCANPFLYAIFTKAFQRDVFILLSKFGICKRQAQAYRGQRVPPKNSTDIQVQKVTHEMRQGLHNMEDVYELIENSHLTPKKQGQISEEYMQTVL
Procedure, shortened: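 TSHR-HEK293 cells were plated and held 18 h at 37C/5% CO2, then given compound plus Ro20-1724 and stimulated with TSH at 1.5 ng/mL final. After 30 min at room temperature, cAMP was detected with cAMP-d2/anti-cAMP-cryptate (1 h) by fluorescence.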

[8] = qHTS assay to identify small molecule agonists of the estrogen receptor alpha (ER-alpha) signaling pathway in the presence of an antagonist - cell viability counter screen (AID 1259386);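 note: series mostly up to about 92 µM; cells exposed to compounds for 22 h at 37 °C before the viability read; nearly all actives have a fitted effect of over 30% in size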
Procedure, shortened: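 ICI-182,780 at 10.0nM final accompanies the compound titration (15 concentrations, 22hr, 37C) on VM7Luc4E2 cells. The CellTiter-Fluor fluorescence readout runs in the same wells as the luciferase assay.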

[9] = qHTS assay to identify small molecule agonists of the androgen receptor (AR) signaling pathway in the presence of an antagonist - cell viability counter screen (AID 1259379);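 note: MDA-kb2 human breast cancer cells carrying an MMTV luciferase reporter; series mostly up to about 92 µM; nearly all actives have a fitted effect of over 25% in size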
Procedure, shortened: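 A CellTiter-Fluor read-out measured viability of MDA-kb2 reporter cells (MMTV promoter with AR and GR response elements). Treatment: nilutamide 3.0uM final with compounds at 15 concentrations, 16 hr, 37C, 0% CO2.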

[10] = target: Estrogen receptor (Homo sapiens) (UniProt P03372); test: qHTS assay to identify small molecule agonists of the estrogen receptor alpha (ER-alpha) signaling pathway in the presence of an antagonist (AID 1259383; calls by dose curve; note: top concentration of the series differs between compounds; nearly all actives have a fitted effect of over 15% in size)
Estrogen receptor (Homo sapiens), sequence (P03372 whole entry, looked up): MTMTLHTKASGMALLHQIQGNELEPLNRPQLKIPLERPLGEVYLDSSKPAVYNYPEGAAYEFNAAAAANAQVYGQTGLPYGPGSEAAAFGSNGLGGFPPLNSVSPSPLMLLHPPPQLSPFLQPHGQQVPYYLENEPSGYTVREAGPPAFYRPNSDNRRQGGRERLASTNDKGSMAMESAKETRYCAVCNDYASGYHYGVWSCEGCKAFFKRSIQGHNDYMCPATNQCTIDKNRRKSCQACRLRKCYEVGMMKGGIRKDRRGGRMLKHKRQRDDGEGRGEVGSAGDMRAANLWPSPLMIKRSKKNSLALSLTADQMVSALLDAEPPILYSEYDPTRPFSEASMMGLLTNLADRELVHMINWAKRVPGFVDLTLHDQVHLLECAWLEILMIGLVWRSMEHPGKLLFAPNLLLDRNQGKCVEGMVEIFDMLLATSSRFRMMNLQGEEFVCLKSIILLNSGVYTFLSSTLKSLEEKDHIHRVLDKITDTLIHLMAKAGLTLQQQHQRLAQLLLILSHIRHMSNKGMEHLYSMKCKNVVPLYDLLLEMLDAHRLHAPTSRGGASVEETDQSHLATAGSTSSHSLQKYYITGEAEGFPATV
Procedure, shortened: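 Using VM7Luc4E2 cells seeded 24hr before treatment, antagonist ICI-182,780 (10.0nM final) was added, followed by compounds at 15 concentrations. Plates incubated 22hr; ONE-Glo luminescence quantified reporter activity.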

SMILES | outcome [1] | Potency [2] | Potency [3] | Potency [4] | outcome [5] | outcome [6] | Potency [7] | Potency [8] | Potency [9] | Potency [10]
CC(=O)OC(C)OC(C)=O | inactive | inactive | inactive | inactive | inactive | inactive | inactive | inactive |  | 
O=[N+]([O-])c1nccn1CO[C@@H](CO)[C@H](O)CO | inactive | inactive | inactive |  | inactive |  | inactive | inactive | inactive | 
Cc1nnc(SCC2=C(C(=O)O)N3C(=O)[C@@H](NC(=O)Cn4cnnn4)[C@H]3SC2)s1 | inactive | inactive | inactive |  | inactive | inactive | inactive | inactive |  | inactive
CC(C)(C)C1CCCCC1=O (stereo unspecified) | inactive | inactive | inactive |  | inactive |  |  | inactive | inactive | inactive
COc1cc2c(cc1N)oc1ccccc12 | inactive | inactive | inactive |  | inactive |  |  | inactive | inactive | 
CCc1nnc(NS(=O)(=O)c2ccc(N)cc2)s1 | inactive | inactive | inactive |  | inactive |  | inactive | inactive | inactive | 
CCN1CC(CCN2CCOCC2)C(c2ccccc2)(c2ccccc2)C1=O (stereo unspecified) | inactive | inactive | inactive |  | inactive | inactive | inactive |  | inactive | 
NCCC(O)(P(=O)(O)O)P(=O)(O)O | inactive | inactive | inactive |  | inactive |  | inactive | inactive | inactive | 
CCN[C@H]1CN(CCCOC)S(=O)(=O)c2sc(S(N)(=O)=O)cc21 | inactive | inactive | inactive |  | inactive | inactive | inactive | inactive |  | inactive
Cc1onc(-c2ccccc2)c1C(=O)Cl | inactive | inactive | inactive |  | inactive |  | inactive | inactive | inactive | 
FC(F)(F)C(F)(F)C(F)(F)C(F)(F)C(F)(F)C(F)(F)C(F)(F)C(F)(F)Br | inactive | inactive | inactive |  | inactive | inactive | inactive | inactive |  | inactive
Oc1ccccc1C=NCc1ccccc1 | inactive | inactive | inactive |  | inactive | inactive | inactive |  | inactive | 
C=Cc1ccccc1 | inactive | inactive | inactive |  | inactive |  |  | inactive | inactive | inactive
FC(F)(F)c1ccccc1 | inactive | inactive | inactive |  | inactive | inactive | inactive | inactive |  | inactive
CCCCNc1ccc(C(=O)OCCN(CC)CC)cc1 | inactive | inactive |  |  | inactive |  | inactive | inactive | inactive | inactive
CCOC(=O)c1cc(=O)c2c(OCC(COc3cccc4oc(C(=O)OCC)cc(=O)c34)OC(=O)[C@@H](N)CCCCN)cccc2o1 | inactive | inactive | inactive | inactive | inactive | inactive | inactive | inactive |  | inactive
O=C1N(c2ccccc2)c2ccccc2C1(Cc1ccncc1)Cc1ccncc1 | inactive | inactive | inactive |  | inactive |  |  | inactive | inactive | inactive
Nc1cccc(S(=O)(=O)O)c1 | inactive | inactive | inactive |  | inactive | inactive | inactive | inactive |  | inactive
CCC(=O)c1ccc2c(c1)N(CCCN(C)C)c1ccccc1S2 | inactive | 26.6 µM (active) | 29.8 µM (active) | inactive |  |  |  | inactive |  | 
CCOc1ccc(NS(=O)(=O)c2ccc(N)cc2)nn1 | inactive | inactive | inactive |  | inactive | inactive | inactive | inactive | inactive | 
N#Cc1ccc(C(c2ccc(C#N)cc2)n2cncn2)cc1 | inactive | inactive | inactive | inactive | inactive | inactive | inactive | inactive |  | inactive
C=O | inactive | inactive | inactive |  | inactive |  | inactive | inactive | inactive | 
O=C(C(Cl)Cl)N1CCOC12CCCCC2 | inactive | inactive | inactive |  | inactive | inactive | inactive | inactive |  | inactive
CCCCCCCCCCCCCCCCOP(=O)([O-])OCC[N+](C)(C)C | inactive | inactive |  |  | inactive | inactive | inactive | inactive | inactive | 
O=c1[nH]cnc2c1ncn2[C@@H]1O[C@H](CO)[C@@H](O)[C@H]1O | inactive | inactive | inactive |  | inactive | inactive | inactive | inactive | inactive | 
CC(=O)O[C@H]1CC[C@@]2(C)C(=CC[C@@H]3[C@@H]2CC[C@]2(C)C(C(C)=O)=CC[C@@H]32)C1 | inactive | inactive | inactive | inactive | inactive | inactive |  | inactive |  | inactive
O=C1CCN(c2ccccc2)N1 | inactive |  | 21.8 µM (active) | 30.7 µM (active) |  | inactive | inactive | inactive |  | inactive
CC(C)Nc1nc(N)nc(Cl)n1 | inactive |  | inactive |  | inactive | inactive | inactive | inactive |  | 
